Test results taken from the supplement of paper PMC12645437, “Orthogonal IMiD-Degron Pairs Induce Selective Protein Degradation in Cells” (ACS Chemical Biology, 2025).
In all, about 8,300 sequences were measured (“log2 fold change of degron read counts, EGFP-low vs EGFP+ sorted cells (limma voom), compound-induced degradation”: median about -1.1, highest 2% from about 3.2 on). The list comes from a sample in which the highest values are over-represented; it also holds similar and randomly drawn sequences.

T1: CRBN, Q96SW2
T1 chain: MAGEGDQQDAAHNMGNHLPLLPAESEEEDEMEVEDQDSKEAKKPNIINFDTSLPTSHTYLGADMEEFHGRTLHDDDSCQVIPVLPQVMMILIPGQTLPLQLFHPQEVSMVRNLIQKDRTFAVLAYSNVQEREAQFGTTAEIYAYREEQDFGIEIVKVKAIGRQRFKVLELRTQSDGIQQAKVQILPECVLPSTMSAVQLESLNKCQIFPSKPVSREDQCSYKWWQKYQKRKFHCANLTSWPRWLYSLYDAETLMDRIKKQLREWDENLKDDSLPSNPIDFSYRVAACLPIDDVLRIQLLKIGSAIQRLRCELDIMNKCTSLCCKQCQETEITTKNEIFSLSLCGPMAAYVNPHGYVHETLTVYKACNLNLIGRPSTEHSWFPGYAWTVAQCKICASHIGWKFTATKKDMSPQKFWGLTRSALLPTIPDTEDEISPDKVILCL


Target: T1, CRBN, Q96SW2
Experiment: log2 fold change of degron read counts, EGFP-low vs EGFP+ sorted cells (limma voom), compound-induced degradation; higher = more compound-induced degradation of the degron-EGFP fusion; degrons are variants of IKZF1/3 zinc finger 2; compound dose not given here
Details: Jurkat, 18 h
[1] = compound: compound 19 (5-tert-butyl-thalidomide)
[2] = compound: compound 22 (5-morpholino-thalidomide)
[3] = compound: compound 33 (diphenyl IMiD analogue)
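Note: pooled lentiviral library of zinc finger degron-EGFP fusions in mCherry-positive Jurkat cells, FACS-sorted after compound exposure, with degron abundance counted by next-generation sequencing.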

Sequence | log2 fold change of degron read counts [1] | log2 fold change of degron read counts [2] | log2 fold change of degron read counts [3] | log2 fold change of degron read counts (compound: thalidomide)
FDCSVCGHIFTQKGNLLRHIKL [46F_47D_49S_50V_52G_53H_54I_55F_67L_, Q9UKT9] | -1.69 | -1.84 | -1.76 | -1.28
FMCPICGAWFTQKGNLLRHIKL [46F_47M_49P_50I_52G_53A_54W_55F_67L_, Q9UKT9] | -1.26 | -0.611 | 1.3 | -0.221
FDCPICGAEFTQKGNLLRHIKL [46F_47D_49P_50I_52G_53A_54E_55F_67L_, Q9UKT9] | -0.0781 | -0.933 | 1.14 | 0.579
FDCNVCGALFTQKGNLLRHIKL [46F_47D_49N_50V_52G_53A_54L_55F_67L_, Q9UKT9] | -2.45 | -2.67 | -0.75 | -0.856
FRCPICGHEFTQKGNLLRHIKL [46F_47R_49P_50I_52G_53H_54E_55F_67L_, Q9UKT9] | -2.68 | -2.48 | -1.5 | -1.35
FTCEQCGAHFTQKGNLLRHIKL [46F_47T_49E_50Q_52G_53A_54H_55F_67L_, Q9UKT9] | -1.82 | -1.63 | -0.151 | -0.624
FVCNQCGHNFTQKGNLLRHIKL [46F_47V_49N_50Q_52G_53H_54N_55F_67L_, Q9UKT9] | -3 | -3.4 | -2.99 | -3.15
FVCEICGAKFTQKGNLLRHIKL [46F_47V_49E_50I_52G_53A_54K_55F_67L_, Q9UKT9] | 1.42 | 1.89 | 0.387 | 3.07
FICEICGAKFTQKGNLLRHIKL [46F_47I_49E_50I_52G_53A_54K_55F_67L_, Q9UKT9] | 0.419 | 2.07 | 0.709 | 2.61
FMCEICGAKFTQKGNLLRHIKL [46F_47M_49E_50I_52G_53A_54K_55F_67L_, Q9UKT9] | 0.747 | -0.267 | 0.58 | 1.27
FWCEICGAKFTQKGNLLRHIKL [46F_47W_49E_50I_52G_53A_54K_55F_67L_, Q9UKT9] | 3.96 | 3.75 | 1.53 | 1.31
FGCEICGAKFTQKGNLLRHIKL [46F_47G_49E_50I_52G_53A_54K_55F_67L_, Q9UKT9] | 3.49 | 1.63 | -1.11 | 1.73
FACEICGAKFTQKGNLLRHIKL [46F_47A_49E_50I_52G_53A_54K_55F_67L_, Q9UKT9] | 3.82 | 1.86 | -1.82 | 1.35
FRCEICGAKFTQKGNLLRHIKL [46F_47R_49E_50I_52G_53A_54K_55F_67L_, Q9UKT9] | -0.269 | -0.354 | 0.56 | 1.68
FTCEICGAKFTQKGNLLRHIKL [46F_47T_49E_50I_52G_53A_54K_55F_67L_, Q9UKT9] | 0.913 | 1.9 | 0.245 | 2.71
FFCNQCGAAFTQKGNLLRHIKL [46F_47F_49N_50Q_52G_53A_54A_55F_67L_, Q9UKT9] | -1.05 | -0.697 | -0.811 | -1.91
LMCPICGFICTQKGNLLRHIKL [46L_47M_49P_50I_52G_53F_54I_55C_67L_, Q9UKT9] | -0.334 | 0.292 | 2.06 | 1.27
LRCNQCGFGCTQKGNLLRHIKL [46L_47R_49N_50Q_52G_53F_54G_55C_67L_, Q9UKT9] | -1.13 | -1.8 | -1.41 | -1.08
